A selection: hits, their analogues and other compounds. The true share with any hit is near 10%.
HEK293 tox – Cytotoxic Profiling in HEK 293 Cell Line of Diverse Libraries Using Quantitative High-Throughput Screening | HEK 293 viability, ATP luminescence (CellTiter-Glo), 48-72 h | Potency, µM (highest dose often 115 µM), without a hit: at the highest dose activity change, negative = cytotoxicity, actives largely listed as inhibitors | hit rate 6.6% among 94,000 | AID 1345083, 2018; also: nearly all actives have a fitted effect of over 60% in size
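HEK 293 seeded at 250 cells/well receive compound via pintool. After 48 or 72 hr at 37 degree Celsius, 5% CO2 and 95% humidity, CellTiter-Glo is dispensed and luminescence read following 10 min at room temperature.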
GPT2 inh – Primary qHTS assay for inhibitors of Glutamate pyruvate transaminase 2 (GPT2); Potency, µM (highest dose often 57.7 µM), for the others: at the highest dose activity change, negative = inhibition, hits mostly inhibitors; Recombinant GPT2, coupled pyruvate oxidase/HRP Amplex Red fluorescence; Alanine aminotransferase 2 (Homo sapiens), Q8TD30; AID 1671188, 2021; hit rate 0.25% among 100,000; also: nearly all actives have a fitted effect of over 60% in size
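Recombinant GPT2 (10ng/uL) with 250uM a-KG and 2mM L-alanine, 30 min at room temperature, in HEPES pH 7.5 buffer. Pyruvate detected by pyruvate oxidase/HRP/Amplex Red fluorescence after 30 min in the dark; AOA (50uM) as positive control.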
FLuc inh – Firefly luciferase inhibition profiling of diverse chemical library using quantitative high-throughput screening; Luciferin 4-monooxygenase (Photinus pyralis), P08659; purified P. pyralis luciferase, luminescence, biochemical; Potency, µM (series often up to 115 µM), usual class: inhibitors; hit rate 2.5% among 76,000; AID 1347043, 2019; also: nearly all actives have a fitted effect of over 65% in size
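Purified 10nM P. pyralis luciferase with 10uM D-luciferin and 10uM ATP in 50mM Tris acetate pH 7.5, 10mM Mg acetate, 0.01% Tween-20, 0.05% BSA. qHTS titration; luminescence read by CCD imager.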
hNpr1 antagonist – Natriuretic polypeptide receptor (hNpr1) antagonism - Primary qHTS; HEK293 hNpr1 GloSensor cGMP, ANP-stimulated luminescence; Potency, µM (titrated, usually from 46.3 µM), for inactives: top-dose activity change, negative = inhibition, actives largely listed as inhibitors; hit rate 1.6% among 76,000; AID 1347048, 2019; calls by dose curve; also: nearly all actives have a fitted effect of over 60% in size
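Compound pre-incubated 30 min at room temperature on GloSensor-loaded HEK293 cells stably carrying hNpr1 and the pGS-40F cGMP biosensor. Stimulation uses hNppA at 0.1 nM final; luminescence is taken at baseline and 20 min post-agonist.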
3T3 cytotox – Cytotoxic Profiling in NIH 3T3 Cell Line of Diverse Libraries Using Quantitative High-Throughput Screening | NIH 3T3 viability, CellTiter-Glo ATP luminescence, 48-72 h | Potency, µM (top dose mostly 96.7 µM), without a hit: at the highest dose activity change, negative = cytotoxicity, usual class: inhibitors | hit rate 4.3% among 94,000 | AID 1345082, 2018; also: nearly all actives have a fitted effect of over 55% in size
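NIH 3T3 cells at 400 cells/well received 23 nL of compound by pintool and were incubated 48 or 72 h at 37 °C. Viability was read as ATP-coupled CellTiter-Glo luminescence.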
* = called active by the depositor; i = inactive; u = inconclusive; x = no result shown; [ ] = dose if it differs, or a comment. Unless noted, calls follow the shape of the dose curve; as a rule, active = well fitted curve in the direction sought with a large enough effect; inconclusive = small, poorly fitted or top-dose-only effect, or another doubt; inactive = no such curve, though single readings can be large; an effect the other way counts as inactive or inconclusive. % is scaled to controls: 0 for no effect and ±100 for the full control effect; potency is read from the fitted curve at half-maximal effect.

SMILES | HEK293 tox | GPT2 inh | FLuc inh | hNpr1 antagonist | 3T3 cytotox
O=C(NCc1ccccc1)N1CC(Oc2ccc(-c3nc(-c4ccccc4)no3)cc2)C1 | u | i | 2.5µM* | u | -2%
CCOC(=O)C1=C(C)N=C2SC=C(CC(=O)Nc3ccc(OC)cc3)N2C1c1cccc(OC)c1 (centres undefined) | u | -8% | i | -6% | u
C=CCC(=O)N1CCCC1C(=O)Nc1ccc(-c2cccc(OC)c2)cc1 (centres undefined) | u | u | 25µM* | -2% | -6%
COc1ccc(Nc2ccnc(N3CCC(C(=O)NC4CC4)CC3)n2)cc1 | u | i | x | x | u
O[C@H]1CC[C@@H](Cc2cc(-c3ccc(F)cc3)on2)O[C@@H]1CNC1CCOCC1 | i | -1%[88.5 µM] | u | -30%[70.6 µM] | 0%[174 µM]
CC(=O)NC1(C)CCN(Cc2ccccc2-c2ccc3c(ccn3C)c2)C1 (centres undefined) | 100µM* | u | i | 1%[70.6 µM] | 89µM*
CNC(=O)CCn1ncc2cc(OC3CCc4cccc(-c5ccccc5)c43)ccc21 (centres undefined) | u | 2%[88.5 µM] | i | -24%[70.6 µM] | u
Cc1ccc(C2Cn3cnc(C(=O)N4CCC(C(=O)NCc5cc(F)ccc5F)CC4)c3CO2)cc1 (centres undefined) | -4% | -1% | 40µM* | 2% | -4%
O=S1(=O)NCC2(CCN(CCc3ccccc3)C2)Oc2ccncc21 (centres undefined) | -5% | -4% | x | x | -1%
Cc1cn2nc(C(=O)N3CCC(NC(=O)c4cccc(N(C)C)c4)CC3)cc2c(=O)[nH]1 | -12% | i | 35µM* | 0% | -20%
Cc1ccc(NC(=O)NCC2CCOCC2)cc1 | 2% | -1% | i | 3% | 4%
Cc1ccc(C2NC(=O)N(CC(=O)Nc3ccc4c(c3)OCCO4)C3=C2C(=O)OC3)cc1 (centres undefined) | u | 1% | i | -9% | -18%
Cc1cccc(O[C@H]2COCCN(Cc3nccn3C)C2)n1 | i | i | i | 0%[70.6 µM] | i
Cc1ccc2c(c1)N(CCCC(=O)N1CCC(C)(c3noc(C4CC4)n3)CC1)C(=O)CO2 | u | 5% | x | x | u
COCCn1ccc2c(C3=CCOCC3)nc(-c3cccc(CO)c3)cc21 | u | 3%[88.5 µM] | i | 3%[70.6 µM] | 13µM*
O=C(CC1CCCN(c2cnn(CC3CC3)c(=O)c2)C1)N1CCN(c2ccccc2)CC1 (centres undefined) | 50µM* | -14% | i | u | u
O=C1CO[C@H]2CCN(CCCc3ccccc3)CC[C@@H]2N1c1ccccc1 | 100µM* | -11%[88.5 µM] | i | -26%[70.6 µM] | 89µM*
O=C(Nc1ccc2c(N3CCOCC3)ncnc2c1)c1cccc(Br)c1 | 63µM* | u | i | -16% | u
COc1cccc(-c2cc(C3CCN(C(=O)Nc4cccc(SC)c4)CC3)[nH]n2)c1 | u | -9% | i | 1% | 45µM*
Cn1ncc2c(C(=O)NCc3cccs3)cc(-c3ccc(Cl)cc3)nc21 | u | i | x | x | u
Cc1cccc2nc(CNC(=O)c3cc(COc4ccc(F)cc4F)on3)cn12 | u | i | i | 4% | 32µM*
Cc1c(Cl)c(C(=O)N2CCCC(C)(Cc3ccc4c(c3)OCO4)C2)nn1C (centres undefined) | u | -7% | 32µM* | -23% | u
Cc1cc(-c2ccnc(-c3nnc(C)n3CCN3CCOCC3)c2)ccn1 | -6%[172 µM] | i | i | 1%[70.6 µM] | 89µM*
COc1ccc(-c2cc3c(ccn3C)c(C(=O)NCc3cccnc3)n2)cc1OC | u | -6%[88.5 µM] | u | -4%[70.6 µM] | u
O=C(C[C@@H]1CCNC[C@@H]1Cc1cc(CSc2ccccc2)on1)NC1CC1 | -26%[172 µM] | -13%[88.5 µM] | i | 4%[70.6 µM] | -28%[174 µM]
SMILES | HEK293 tox | GPT2 inh | FLuc inh | hNpr1 antagonist | 3T3 cytotox
O=C(NCc1cc(F)cc(F)c1)C1CCN(C(=O)c2ncn3c2COC(c2ccc(F)cc2)C3)CC1 (centres undefined) | -19% | i | u | -1% | 0%
COc1cccc(Nc2ncc(-c3ccccc3)c3c2OCC3)c1 | u | u | 14µM* | u | -28%[138 µM]
COCC(=O)NC[C@H]1O[C@@H](CO)[C@@H](O)[C@H]1N1CCN(c2ccccn2)CC1 | i | -13% | i | 10% | -14%
CN(Cc1ccccc1C(F)(F)F)C(=O)Nc1ccccc1 | u | 1%[88.5 µM] | u | 0%[70.6 µM] | u
CCO[C@H]1CN(C(=O)c2cc(N3CCCCC3)ccc2Cl)C[C@@H]1O | -13% | i | i | 0% | -19%
COc1ccc(Nc2ccnc(N3CCCC(C(=O)N4CCC(Cc5ccccc5)CC4)C3)n2)cc1 (centres undefined) | 20µM* | -17% | x | x | 28µM*
Cc1cccc(-c2ccccc2C(=O)N2CCCC(CO)(Cc3ccccc3F)C2)c1 (centres undefined) | 20µM* | u | i | -9% | 79µM*
CCNC(=O)O[C@@H]1CO[C@H]2[C@@H]1OC[C@@H]2NC(=O)Nc1ccc(C(C)C)cc1 | -20%[172 µM] | u | i | 2%[70.6 µM] | 0%[174 µM]
COCc1ccc2c(c1)c(OC(C)(C)C(=O)NC1CCN(C)CC1)nn2CCC(C)C | u | -17%[88.5 µM] | i | 3%[70.6 µM] | 89µM*
OC(c1nc(Nc2cccc(F)c2)n[nH]1)C1CC1 (centres undefined) | 0%[230 µM] | i | u | 3%[70.6 µM] | 112µM*
Cc1ccccc1CC(=O)N1CCCN(C(=O)C2CC2)c2ccccc21 | -7% | i | i | -3% | -5%
CCC(C)NC(=O)C1CC(c2ccc(F)c(C)c2)CN(C(=O)c2ccccc2)C1 (centres undefined) | u | i | i | -16% | u
COCCn1c2c(c(=O)n1-c1ccccc1)CCN(C(=O)COc1ccccc1)C2 | -17%[172 µM] | i | i | -4%[70.6 µM] | u
COC(=O)C1=C(C)N=C2SC=C(CC(=O)NCc3cccc(F)c3)N2C1c1cccc(OC)c1 (centres undefined) | u | -15% | i | -18% | u
COCCN1CCNc2nc(COc3ccc(C(C)C)cc3)n(Cc3ccccc3)c2C1=O | 63µM* | 1% | i | 0% | u
COc1ccccc1Nc1ccnc(N2CCCC(C(=O)NC3CCCC3)C2)n1 (centres undefined) | u | i | x | x | 35µM*
Cc1ccc(Nc2ccnc(N3CCCC(C(=O)NCc4ccc(C(F)(F)F)cc4)C3)n2)cc1 (centres undefined) | -15% | i | x | x | -21%
O=C(C1CCCN1C(=O)Nc1ccccc1)N1CCC(c2nc3ccncc3[nH]2)C1 (centres undefined) | -5% | i | x | x | -6%
CC(C)[C@@H](CS(=O)(=O)C(C)C)N1C(=O)[C@@](C)(CC(=O)O)C[C@H](c2cccc(Cl)c2)[C@H]1c1ccc(Cl)cc1 | x | i | x | x | x

Screening results deposited in PubChem BioAssay by National Center for Advancing Translational Sciences (NCATS).
